Assay [1] has as its system Epidermal growth factor receptor (Homo sapiens), P00533 [T790M]. The following applies: at 1 µM.
For assay [2], the system named is Epidermal growth factor receptor (Homo sapiens), P00533 [L858R,T790M]. Conditions: at 0.1 µM.
Assay [3] has the same test system. The following applies: at 1 µM.
The target of assay [4] is Ephrin type-A receptor 2 (Homo sapiens) (UniProt P29317). Conditions: at 0.1 µM.
For assay [5] the target is unchanged. Conditions: at 1 µM.
Assay [6] has as its target T1, Ephrin type-A receptor 3 (Homo sapiens) (UniProt P29320).
T1 sequence (whole entry): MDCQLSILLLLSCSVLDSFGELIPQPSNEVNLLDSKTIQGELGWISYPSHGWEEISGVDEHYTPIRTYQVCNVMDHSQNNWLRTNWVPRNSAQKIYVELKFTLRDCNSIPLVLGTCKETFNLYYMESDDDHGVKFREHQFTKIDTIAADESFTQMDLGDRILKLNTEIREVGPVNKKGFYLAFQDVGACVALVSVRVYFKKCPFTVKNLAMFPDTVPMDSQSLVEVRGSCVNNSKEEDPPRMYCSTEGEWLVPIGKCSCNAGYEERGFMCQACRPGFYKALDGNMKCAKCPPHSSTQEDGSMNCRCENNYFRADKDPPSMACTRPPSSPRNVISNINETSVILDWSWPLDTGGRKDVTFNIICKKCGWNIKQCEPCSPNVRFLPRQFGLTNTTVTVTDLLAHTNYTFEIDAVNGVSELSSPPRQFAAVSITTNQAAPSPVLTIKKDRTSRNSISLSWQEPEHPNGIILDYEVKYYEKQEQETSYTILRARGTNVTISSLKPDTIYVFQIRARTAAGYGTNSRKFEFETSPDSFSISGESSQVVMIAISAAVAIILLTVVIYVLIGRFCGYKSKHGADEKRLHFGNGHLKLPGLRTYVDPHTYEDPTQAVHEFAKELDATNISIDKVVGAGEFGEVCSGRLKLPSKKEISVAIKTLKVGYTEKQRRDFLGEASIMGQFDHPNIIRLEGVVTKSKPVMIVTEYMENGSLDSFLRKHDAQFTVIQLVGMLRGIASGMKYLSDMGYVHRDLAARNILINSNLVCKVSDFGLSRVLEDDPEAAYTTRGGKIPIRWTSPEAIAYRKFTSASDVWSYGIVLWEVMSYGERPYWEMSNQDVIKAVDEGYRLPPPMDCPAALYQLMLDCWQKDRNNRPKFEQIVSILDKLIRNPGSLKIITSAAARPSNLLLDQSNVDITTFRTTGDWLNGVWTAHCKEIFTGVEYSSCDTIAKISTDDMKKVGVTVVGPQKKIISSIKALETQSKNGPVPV
Conditions: at 0.1 µM.

Assay [7] concerns the target T1, Ephrin type-A receptor 3 (Homo sapiens). Conditions: at 1 µM.
Assay [8] concerns the target Ephrin type-A receptor 4 (Homo sapiens) (UniProt P54764). The following applies: at 0.1 µM.
Assay [9] has the same target. The following applies: at 1 µM.
The target of assay [10] is T2, Ephrin type-B receptor 2 (Homo sapiens) (UniProt P29323).
T2 sequence (whole entry): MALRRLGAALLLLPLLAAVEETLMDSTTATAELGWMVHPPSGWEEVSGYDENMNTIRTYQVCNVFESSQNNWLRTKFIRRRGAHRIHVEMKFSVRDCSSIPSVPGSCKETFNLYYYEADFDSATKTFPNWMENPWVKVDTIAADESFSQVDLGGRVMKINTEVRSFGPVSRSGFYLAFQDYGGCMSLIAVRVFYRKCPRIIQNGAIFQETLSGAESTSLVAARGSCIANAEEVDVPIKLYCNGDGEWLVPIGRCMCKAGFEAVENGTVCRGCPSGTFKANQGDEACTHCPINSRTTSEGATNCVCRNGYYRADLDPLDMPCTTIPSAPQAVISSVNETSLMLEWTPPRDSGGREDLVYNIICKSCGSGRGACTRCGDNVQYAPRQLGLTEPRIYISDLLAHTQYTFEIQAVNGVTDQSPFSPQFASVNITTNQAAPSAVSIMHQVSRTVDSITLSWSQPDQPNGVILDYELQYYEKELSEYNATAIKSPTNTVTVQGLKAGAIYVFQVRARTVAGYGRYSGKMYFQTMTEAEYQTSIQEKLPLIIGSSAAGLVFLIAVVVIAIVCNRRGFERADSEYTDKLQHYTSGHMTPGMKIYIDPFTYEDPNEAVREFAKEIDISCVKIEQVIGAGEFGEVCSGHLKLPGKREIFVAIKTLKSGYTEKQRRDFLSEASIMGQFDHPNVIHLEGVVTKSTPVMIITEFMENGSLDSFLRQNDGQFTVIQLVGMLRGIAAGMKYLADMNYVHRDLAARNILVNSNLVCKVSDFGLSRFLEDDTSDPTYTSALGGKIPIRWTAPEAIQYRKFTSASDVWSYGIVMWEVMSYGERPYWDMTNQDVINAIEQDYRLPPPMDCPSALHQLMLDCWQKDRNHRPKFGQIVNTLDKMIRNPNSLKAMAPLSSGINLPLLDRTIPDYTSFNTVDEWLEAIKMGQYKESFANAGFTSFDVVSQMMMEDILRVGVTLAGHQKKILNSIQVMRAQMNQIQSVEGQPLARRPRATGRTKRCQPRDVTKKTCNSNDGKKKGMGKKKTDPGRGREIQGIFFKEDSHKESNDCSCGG
The following applies: at 0.1 µM.

Assay [11] has as its target T2, Ephrin type-B receptor 2 (Homo sapiens). The following applies: at 1 µM.
For assay [12], the target named is T3, Ephrin type-B receptor 3 (Homo sapiens) (UniProt P54753).
T3 sequence (whole entry): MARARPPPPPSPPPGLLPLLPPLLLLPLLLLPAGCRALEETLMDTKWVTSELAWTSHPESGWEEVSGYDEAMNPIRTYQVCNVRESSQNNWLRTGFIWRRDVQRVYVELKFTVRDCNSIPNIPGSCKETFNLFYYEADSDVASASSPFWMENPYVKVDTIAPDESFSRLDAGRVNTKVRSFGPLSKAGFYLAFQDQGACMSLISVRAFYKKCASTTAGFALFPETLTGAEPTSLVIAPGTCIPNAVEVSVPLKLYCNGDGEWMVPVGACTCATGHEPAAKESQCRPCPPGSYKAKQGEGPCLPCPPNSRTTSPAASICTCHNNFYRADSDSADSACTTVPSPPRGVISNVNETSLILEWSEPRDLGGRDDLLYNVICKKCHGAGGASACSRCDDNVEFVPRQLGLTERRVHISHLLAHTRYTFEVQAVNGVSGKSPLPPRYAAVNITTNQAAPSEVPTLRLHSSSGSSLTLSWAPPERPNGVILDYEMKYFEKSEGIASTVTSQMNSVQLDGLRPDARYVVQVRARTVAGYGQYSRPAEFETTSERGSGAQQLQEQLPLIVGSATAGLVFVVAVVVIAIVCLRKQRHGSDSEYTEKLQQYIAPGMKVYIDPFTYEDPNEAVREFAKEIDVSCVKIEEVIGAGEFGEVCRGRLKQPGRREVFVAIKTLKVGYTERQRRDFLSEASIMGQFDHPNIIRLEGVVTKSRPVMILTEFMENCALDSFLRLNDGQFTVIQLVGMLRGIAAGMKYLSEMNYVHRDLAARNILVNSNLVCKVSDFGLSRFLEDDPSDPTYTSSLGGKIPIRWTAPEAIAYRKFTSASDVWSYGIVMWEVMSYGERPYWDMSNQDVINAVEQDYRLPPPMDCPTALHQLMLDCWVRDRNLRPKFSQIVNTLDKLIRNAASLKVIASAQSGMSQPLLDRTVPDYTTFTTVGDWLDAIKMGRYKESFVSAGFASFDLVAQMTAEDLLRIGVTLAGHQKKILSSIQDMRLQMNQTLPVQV
Conditions: at 0.1 µM.

Assay [13] has as its target T3, Ephrin type-B receptor 3 (Homo sapiens). Conditions: at 1 µM.
Assay [14] deals with T4, Ephrin type-B receptor 4 (Homo sapiens) (UniProt P54760).
T4 sequence (whole entry): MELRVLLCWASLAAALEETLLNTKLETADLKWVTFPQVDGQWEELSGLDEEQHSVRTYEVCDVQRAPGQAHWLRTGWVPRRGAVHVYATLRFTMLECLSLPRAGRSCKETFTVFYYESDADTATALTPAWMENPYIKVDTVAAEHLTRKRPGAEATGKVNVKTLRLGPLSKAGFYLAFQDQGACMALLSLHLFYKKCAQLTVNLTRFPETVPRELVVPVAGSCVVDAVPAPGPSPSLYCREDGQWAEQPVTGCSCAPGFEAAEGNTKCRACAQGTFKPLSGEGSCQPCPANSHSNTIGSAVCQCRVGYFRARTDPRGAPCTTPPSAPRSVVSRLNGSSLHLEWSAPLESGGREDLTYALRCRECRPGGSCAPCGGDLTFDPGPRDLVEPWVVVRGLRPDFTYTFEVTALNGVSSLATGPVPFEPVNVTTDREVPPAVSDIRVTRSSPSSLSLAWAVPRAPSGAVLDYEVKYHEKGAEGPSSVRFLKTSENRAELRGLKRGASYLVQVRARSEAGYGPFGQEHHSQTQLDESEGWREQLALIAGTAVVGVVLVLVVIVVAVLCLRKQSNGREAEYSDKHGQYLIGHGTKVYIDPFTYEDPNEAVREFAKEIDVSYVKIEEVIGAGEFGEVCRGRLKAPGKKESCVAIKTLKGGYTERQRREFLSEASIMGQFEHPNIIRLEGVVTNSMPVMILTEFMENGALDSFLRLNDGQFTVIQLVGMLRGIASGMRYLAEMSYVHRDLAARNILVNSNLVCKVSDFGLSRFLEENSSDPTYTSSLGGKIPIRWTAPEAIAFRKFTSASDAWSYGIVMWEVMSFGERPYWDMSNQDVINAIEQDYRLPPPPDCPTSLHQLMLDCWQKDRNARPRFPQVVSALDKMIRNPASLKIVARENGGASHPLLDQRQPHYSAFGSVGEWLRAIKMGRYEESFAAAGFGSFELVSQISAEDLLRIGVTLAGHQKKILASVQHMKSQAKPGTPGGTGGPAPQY
Conditions: at 0.1 µM.

Assay [15] has as its target T4, Ephrin type-B receptor 4 (Homo sapiens). The following applies: at 1 µM.
The target in assay [16] is Receptor tyrosine-protein kinase erbB-2 (Homo sapiens) (UniProt P04626). The following applies: at 0.1 µM.
Sequence of Receptor tyrosine-protein kinase erbB-2 (Homo sapiens) (P04626 whole entry): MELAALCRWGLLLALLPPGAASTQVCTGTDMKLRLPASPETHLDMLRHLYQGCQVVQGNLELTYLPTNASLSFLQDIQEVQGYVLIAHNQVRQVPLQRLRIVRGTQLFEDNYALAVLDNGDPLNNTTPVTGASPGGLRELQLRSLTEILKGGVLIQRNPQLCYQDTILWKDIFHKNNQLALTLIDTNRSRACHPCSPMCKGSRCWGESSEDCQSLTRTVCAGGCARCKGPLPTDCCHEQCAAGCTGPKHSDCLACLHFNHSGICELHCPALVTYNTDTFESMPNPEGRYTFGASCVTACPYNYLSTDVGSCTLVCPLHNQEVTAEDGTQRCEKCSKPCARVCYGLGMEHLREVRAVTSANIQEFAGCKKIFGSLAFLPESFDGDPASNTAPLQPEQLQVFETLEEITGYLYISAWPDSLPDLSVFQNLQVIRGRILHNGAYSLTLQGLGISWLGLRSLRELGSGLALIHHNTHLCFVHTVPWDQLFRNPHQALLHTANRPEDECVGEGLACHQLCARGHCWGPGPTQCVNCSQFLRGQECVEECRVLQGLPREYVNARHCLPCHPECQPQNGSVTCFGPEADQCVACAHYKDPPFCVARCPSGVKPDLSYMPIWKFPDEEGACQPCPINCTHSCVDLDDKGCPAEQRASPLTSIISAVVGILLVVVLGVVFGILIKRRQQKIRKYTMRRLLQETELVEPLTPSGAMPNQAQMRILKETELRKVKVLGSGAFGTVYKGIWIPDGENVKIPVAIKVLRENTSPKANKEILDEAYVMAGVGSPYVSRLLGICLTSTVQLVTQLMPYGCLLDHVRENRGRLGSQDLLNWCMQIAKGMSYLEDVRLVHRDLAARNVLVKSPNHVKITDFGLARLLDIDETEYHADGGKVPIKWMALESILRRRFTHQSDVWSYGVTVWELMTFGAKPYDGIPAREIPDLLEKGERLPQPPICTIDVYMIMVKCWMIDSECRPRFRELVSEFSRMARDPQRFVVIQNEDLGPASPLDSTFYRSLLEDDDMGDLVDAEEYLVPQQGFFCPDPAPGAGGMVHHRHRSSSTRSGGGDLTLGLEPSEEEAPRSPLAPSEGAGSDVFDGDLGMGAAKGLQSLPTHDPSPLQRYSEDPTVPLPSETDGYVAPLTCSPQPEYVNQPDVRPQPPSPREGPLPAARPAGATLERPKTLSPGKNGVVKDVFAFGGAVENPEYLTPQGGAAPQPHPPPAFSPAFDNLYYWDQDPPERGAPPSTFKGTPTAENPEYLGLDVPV
Assay [17] has the same target. Conditions: at 1 µM.
Assay [18] deals with Receptor tyrosine-protein kinase erbB-4 (Homo sapiens) (UniProt Q15303). Conditions: at 0.1 µM.
Assay [19] shares this target. Conditions: at 1 µM.
The target in assay [20] is Tyrosine-protein kinase Fer (Homo sapiens) (UniProt P16591). Conditions: at 0.1 µM.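 Also: reported figures are averaged percent inhibition of FER.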

The record followed here is ChEMBL document CHEMBL1961873, “Compounds: GSK PKIS; Assays: Nanosyn kinase panel” (2012).

The structures appear in SMILES notation.

Sequence of Ephrin type-A receptor 4 (Homo sapiens) (P54764 whole entry): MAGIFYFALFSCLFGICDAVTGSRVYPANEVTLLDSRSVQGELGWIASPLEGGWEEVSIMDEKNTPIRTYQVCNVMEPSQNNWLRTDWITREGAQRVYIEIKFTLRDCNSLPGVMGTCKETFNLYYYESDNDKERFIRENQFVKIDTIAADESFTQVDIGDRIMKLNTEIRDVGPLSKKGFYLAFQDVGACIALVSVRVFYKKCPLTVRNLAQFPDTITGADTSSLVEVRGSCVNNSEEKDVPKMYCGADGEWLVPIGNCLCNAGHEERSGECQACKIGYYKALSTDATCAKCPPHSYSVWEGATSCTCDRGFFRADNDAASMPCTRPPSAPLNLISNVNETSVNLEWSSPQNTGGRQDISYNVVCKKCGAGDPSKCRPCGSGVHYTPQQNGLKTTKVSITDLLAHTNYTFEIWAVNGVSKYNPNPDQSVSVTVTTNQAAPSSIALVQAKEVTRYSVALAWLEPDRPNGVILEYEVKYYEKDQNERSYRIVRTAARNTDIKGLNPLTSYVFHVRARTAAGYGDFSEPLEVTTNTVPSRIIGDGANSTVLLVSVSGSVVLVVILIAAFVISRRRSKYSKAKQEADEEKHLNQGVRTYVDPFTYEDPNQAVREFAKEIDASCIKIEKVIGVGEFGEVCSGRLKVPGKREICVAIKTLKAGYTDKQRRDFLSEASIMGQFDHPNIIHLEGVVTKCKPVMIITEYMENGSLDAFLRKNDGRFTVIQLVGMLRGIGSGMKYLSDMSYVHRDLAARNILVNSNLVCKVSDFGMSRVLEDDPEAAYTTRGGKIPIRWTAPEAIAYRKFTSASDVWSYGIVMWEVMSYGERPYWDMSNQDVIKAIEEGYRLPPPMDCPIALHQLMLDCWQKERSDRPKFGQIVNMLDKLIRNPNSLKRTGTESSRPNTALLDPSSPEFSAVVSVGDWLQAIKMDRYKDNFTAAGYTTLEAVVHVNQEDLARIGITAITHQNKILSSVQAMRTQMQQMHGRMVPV
Sequence of Epidermal growth factor receptor (Homo sapiens), P00533 [L858R,T790M] (P00533 whole entry T790M/L858R, looked up): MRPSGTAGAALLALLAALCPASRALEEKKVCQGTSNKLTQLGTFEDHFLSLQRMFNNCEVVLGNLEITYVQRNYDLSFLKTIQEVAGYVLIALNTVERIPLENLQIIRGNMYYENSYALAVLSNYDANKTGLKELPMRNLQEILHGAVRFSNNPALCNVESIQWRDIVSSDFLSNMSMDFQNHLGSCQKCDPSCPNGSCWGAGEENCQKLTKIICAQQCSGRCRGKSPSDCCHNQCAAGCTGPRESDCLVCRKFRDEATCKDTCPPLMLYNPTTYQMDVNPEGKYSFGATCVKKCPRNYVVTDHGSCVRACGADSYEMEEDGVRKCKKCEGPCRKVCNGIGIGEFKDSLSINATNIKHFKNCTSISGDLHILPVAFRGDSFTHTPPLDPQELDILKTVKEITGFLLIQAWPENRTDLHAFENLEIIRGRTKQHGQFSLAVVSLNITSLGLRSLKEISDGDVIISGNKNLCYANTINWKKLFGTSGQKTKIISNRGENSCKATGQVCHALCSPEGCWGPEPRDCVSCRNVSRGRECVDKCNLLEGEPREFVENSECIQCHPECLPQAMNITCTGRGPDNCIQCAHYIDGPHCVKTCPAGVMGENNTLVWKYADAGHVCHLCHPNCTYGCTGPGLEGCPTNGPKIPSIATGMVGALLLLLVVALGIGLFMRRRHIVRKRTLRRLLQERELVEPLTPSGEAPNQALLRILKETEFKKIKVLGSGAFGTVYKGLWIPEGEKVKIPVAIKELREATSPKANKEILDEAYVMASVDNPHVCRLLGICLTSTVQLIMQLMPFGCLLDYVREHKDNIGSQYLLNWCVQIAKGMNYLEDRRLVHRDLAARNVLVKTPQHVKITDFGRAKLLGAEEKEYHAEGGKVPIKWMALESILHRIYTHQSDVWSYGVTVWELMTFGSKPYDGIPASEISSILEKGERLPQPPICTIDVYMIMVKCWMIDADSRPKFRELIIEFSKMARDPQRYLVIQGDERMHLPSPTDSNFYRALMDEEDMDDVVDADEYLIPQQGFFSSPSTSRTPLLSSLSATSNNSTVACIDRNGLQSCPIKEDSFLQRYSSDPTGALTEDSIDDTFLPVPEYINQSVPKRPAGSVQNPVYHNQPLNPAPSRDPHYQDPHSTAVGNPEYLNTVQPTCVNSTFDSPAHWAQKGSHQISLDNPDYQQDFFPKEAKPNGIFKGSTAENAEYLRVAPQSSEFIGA
Sequence of Epidermal growth factor receptor (Homo sapiens), P00533 [T790M] (P00533 whole entry T790M): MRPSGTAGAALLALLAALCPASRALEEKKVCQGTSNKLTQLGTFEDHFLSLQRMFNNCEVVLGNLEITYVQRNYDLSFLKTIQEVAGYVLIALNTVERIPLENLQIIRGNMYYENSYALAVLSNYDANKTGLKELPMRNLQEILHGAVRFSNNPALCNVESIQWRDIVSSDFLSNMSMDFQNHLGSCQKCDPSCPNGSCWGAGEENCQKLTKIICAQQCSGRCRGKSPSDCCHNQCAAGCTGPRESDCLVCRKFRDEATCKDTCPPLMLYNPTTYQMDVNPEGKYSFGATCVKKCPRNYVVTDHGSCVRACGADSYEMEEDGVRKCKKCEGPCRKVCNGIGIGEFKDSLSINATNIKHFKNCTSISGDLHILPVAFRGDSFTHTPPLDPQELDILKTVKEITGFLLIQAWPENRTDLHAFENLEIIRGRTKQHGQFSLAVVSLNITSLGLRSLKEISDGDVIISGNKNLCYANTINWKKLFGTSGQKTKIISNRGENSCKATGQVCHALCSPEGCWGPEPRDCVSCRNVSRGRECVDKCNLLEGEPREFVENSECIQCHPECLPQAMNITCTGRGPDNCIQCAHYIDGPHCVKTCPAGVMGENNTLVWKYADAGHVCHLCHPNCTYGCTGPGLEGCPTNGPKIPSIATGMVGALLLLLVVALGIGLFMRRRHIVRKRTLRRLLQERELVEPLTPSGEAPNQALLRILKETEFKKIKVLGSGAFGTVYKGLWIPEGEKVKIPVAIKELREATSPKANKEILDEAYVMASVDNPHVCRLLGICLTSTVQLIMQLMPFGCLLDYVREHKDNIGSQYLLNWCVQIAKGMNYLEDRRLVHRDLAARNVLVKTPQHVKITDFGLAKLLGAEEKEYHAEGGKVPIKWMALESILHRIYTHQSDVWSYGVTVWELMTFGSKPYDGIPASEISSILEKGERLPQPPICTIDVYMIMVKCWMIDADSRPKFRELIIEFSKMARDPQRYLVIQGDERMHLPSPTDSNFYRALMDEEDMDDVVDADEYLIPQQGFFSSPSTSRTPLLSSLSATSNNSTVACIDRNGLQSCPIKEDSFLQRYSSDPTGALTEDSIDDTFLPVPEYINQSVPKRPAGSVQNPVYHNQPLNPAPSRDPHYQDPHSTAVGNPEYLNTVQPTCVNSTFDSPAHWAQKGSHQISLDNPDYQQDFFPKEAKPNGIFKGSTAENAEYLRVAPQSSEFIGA

Turning to `c1ccc(-c2nc3n(c2-c2ccc4c(c2)OCO4)CCC3)nc1`, the inhibition – broadly, the change of the read-out against control, counted positive when it falls – in assay [1] is 0.6%; in assay [2], 1.92%; in [3], 1.45%; in [4] it was -2.56%; in [5] it was -2.85%; in [6] it was -0.11%. The inhibition in assay [7] stood at 1.96%; in assay [8], 4.05%; in [9], 2.75%; in [10] it was 1.03%; in assay [11] it was 3.77%; in assay [12], 4.03%. The inhibition in [13] is -0.67%; in assay [14], 0.53%; in assay [15], 1.11%; in assay [16], 1.28%; in assay [17], -0.6%; in [18], 3.67%. For the same compound, the inhibition in assay [19] worked out at 1.72%; in assay [20], 2.91%.
As for `Nc1nc(-c2ccc(F)cc2)c(-c2ccc3ncccc3n2)s1`, the inhibition in assay [1] was 5.63%; in [2], 4.54%; in assay [3] it was 14.7%; in assay [4] it was 0.69%; in assay [5], 0.59%; in assay [6], 5.86%. For the same compound, the inhibition worked out at 6.22% in assay [7]; 9.7% in assay [8]; 14.6% in [9]; 9.15% in assay [10]; 15.2% in assay [11]; 5.51% in assay [12]. Moreover, the inhibition came out at 5.14% in assay [13]; 1.8% in assay [14]; 5.58% in assay [15]; 4.65% in assay [16]; 6.61% in assay [17]; 16.8% in assay [18]. Moreover, the values for the inhibition in [19] and in [20] were 48.5% and 2.2%, respectively.
For `CC(C)(CO)CNC(=O)c1ccc2c(c1)/C(=N/Nc1ccc(S(N)(=O)=O)cc1)C(=O)N2`, the inhibition in assay [1] is -0.95%; in [2], -1.33%; in assay [3], -1.42%; in [4], -2.4%; in assay [5], -2.69%; in assay [6] it was -0.22%. The inhibition in assay [7] is 1.81%; in assay [8] it was -0.06%; in assay [9] it was 10.3%; in [10], -4.35%; in assay [11], 7.99%; in assay [12], -0.32%. In addition, the inhibition in assay [13] is 0.79%; in assay [14], -2.31%; in [15], -0.62%; in [16], 0.9%; in assay [17], 3.86%; in assay [18], 4.68%. The inhibition is 7.73% in assay [19] and -7.05% in [20].
Consider `Fc1cccc(COc2ccc(Nc3ncnc4sc(-c5ccco5)cc34)cc2Cl)c1`, for which the inhibition in assay [1] stood at 3.73%; in [2], 0.58%; in assay [3], 3.48%; in assay [4], 2.14%; in assay [5] it was 1.92%; in [6] it was 3.15%. Also, the inhibition in assay [7] was 4.97%; in assay [8], 7.43%; in assay [9] it was 9.74%; in assay [10] it was 9.21%; in [11], 8.15%; in [12] it was 5.55%. Further, the inhibition in assay [13] is 4.99%; in [14], 4%; in [15] it was 2.19%; in assay [16], -0.58%; in assay [17] it was 14.7%; in [18] it was 28.4%. The inhibition in assay [19] was determined as 75.8%; in assay [20], 1.71%.
